The record followed here is article PMC7819943, “Rice protein-binding microarrays: a tool to detect cis-acting elements near promoter regions in rice”.

Whole data set: some 35,000 sequences, median “fluorescence intensity (a.u.)” near 10,000, cut for the highest 2% near 52,000. This is one part of a sample in which the highest values are shown more often than they occur.

This assay has as its target T1, OsWOX13 (Oryza sativa, UniProt Q5QMM3 1-267).
T1 sequence: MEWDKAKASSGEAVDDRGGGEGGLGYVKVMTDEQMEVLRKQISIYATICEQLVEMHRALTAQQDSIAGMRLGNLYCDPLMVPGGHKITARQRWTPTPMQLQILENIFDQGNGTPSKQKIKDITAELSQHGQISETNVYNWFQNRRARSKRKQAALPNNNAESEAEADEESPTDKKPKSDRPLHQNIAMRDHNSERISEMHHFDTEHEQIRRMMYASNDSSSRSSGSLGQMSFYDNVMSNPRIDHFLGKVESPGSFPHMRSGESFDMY
The experiment in a line: protein-binding microarray (RPBM); PBS, 2% BSA, 51.3 ng/ul salmon testes DNA, 50 uM zinc acetate, 200 nM TF, 25 C, 1 h; high values mean tight binding. The conditions noted are these: protein: recombinant; tags: N-terminal polyhistidine and DsRed monomer fusion (pET32a); label: CyDye5-dUTP incorporated in the synthesized complementary strand; 3' TTTTT single-stranded linker to array surface; dsDNA, one strand shown. An outline of the steps:
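An Axon 4000B scanner gave the binding signal as per-feature fluorescence intensity in arbitrary units. This followed washing of a custom Agilent array that had been incubated for 1 h at 25 °C with 200 nM protein in PBS, 2% BSA, salmon testes DNA and 50 µM zinc acetate. The proteins were transcription factors fused at the N-terminus to polyhistidine and DsRed, expressed in E. coli BL21-CodonPlus and purified on Ni–NTA.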
Turning to “AGTAAAATGATTTGTAGTGTTAATAATAAAGAATAAATTACGGAGTCACCTAGTGCAG”, the binding signal was 10000 fluorescence intensity (a.u.).

For the sequence “TTAATATAAAAGTAATTATTTAAATTGTAGAAACAATTTACGGAGTCACCTAGTGCAG”, the binding signal is 5710 fluorescence intensity (a.u.).

Consider “TCTAAATCATTTTAATCATGGTACAGATCTACTGATAATACGGAGTCACCTAGTGCAG”, for which the binding signal is 7740 fluorescence intensity (a.u.).

In the case of “CAATGGTAAATTTATCCAGTCCAAAGTGAAAATATATGGTCGGAGTCACCTAGTGCAG”, the binding signal was 3960 fluorescence intensity (a.u.).

On to “GCCTGCATTCATTTCCCTAATCAATCGGCTCGGATAATGTCGGAGTCACCTAGTGCAG”, for which the binding signal was 4450 fluorescence intensity (a.u.).

As for “ATGATCAATCAGTAGATTATGCCCTGGTTATTCTTTATAACGGAGTCACCTAGTGCAG”, the binding signal is 25400 fluorescence intensity (a.u.).

In the case of “TGTGGCTAAATTTATCAATTGAATGGGCTAGAGGCACGCTCGGAGTCACCTAGTGCAG”, the binding signal is 17400 fluorescence intensity (a.u.).

With “TATGAATGACATATAAACAGATAATCGTGTTCACCGAATGCGGAGTCACCTAGTGCAG”, the binding signal was 20900 fluorescence intensity (a.u.).

As for “CCTTAATTACATTGTATATAGTGATGTATGATTTATTTTACGGAGTCACCTAGTGCAG”, the binding signal is 14700 fluorescence intensity (a.u.).

For “CGGATTGATCGACGGCGAAGAATGAAGCTCACCAGAATTTCGGAGTCACCTAGTGCAG”, the binding signal was 5290 fluorescence intensity (a.u.).

For the sequence “AGGATTGTTTCTGATGATTTGGGCCCGGAAAGACATAAGGCGGAGTCACCTAGTGCAG”, the binding signal was 7510 fluorescence intensity (a.u.).

As for “TGCCCTTACCTGTGGTTTCTCCCGCGGCGGCGGGGTGGAGCGGAGTCACCTAGTGCAG”, the binding signal is 65500 fluorescence intensity (a.u.).

As for “ATAAATTTTATAAACTTGACTGCCTCTGGTTGTATATGCACGGAGTCACCTAGTGCAG”, the binding signal was 23900 fluorescence intensity (a.u.).

“ATAATGGCATAATTTAAATTTTACAAAATACTTATGACACCGGAGTCACCTAGTGCAG”: the binding signal is 12600 fluorescence intensity (a.u.).

With “GGTGGATGAGAATGGATTGAATGAAAACAACAACATATTACGGAGTCACCTAGTGCAG”, the binding signal is 7970 fluorescence intensity (a.u.).

Regarding “GTCATGTGATTGATGATTCAGCATCCCTTGAGGCTCAGTGCGGAGTCACCTAGTGCAG”, the binding signal is 53600 fluorescence intensity (a.u.).

Regarding “CAGTTGATTGGCCGACGTTATGATATGGTAGCTGAATTAGCGGAGTCACCTAGTGCAG”, the binding signal was 44100 fluorescence intensity (a.u.).

Consider “AACACCATACCAAAATCCAAATATACTTATATTTTACTTACGGAGTCACCTAGTGCAG”, for which the binding signal is 65000 fluorescence intensity (a.u.).

With “CGGTCAAATTATCCAAATTAATTAAAGAGGGAACTCGGTCCGGAGTCACCTAGTGCAG”, the binding signal was 35300 fluorescence intensity (a.u.).

Turning to “AGCTTTTCAGACTGAAAATGTAATAGACAACCTTATCAGACGGAGTCACCTAGTGCAG”, the binding signal was 3810 fluorescence intensity (a.u.).

On to “GTTGATTAGCATATATTATTGGTTGCATGTTAGGCTTCCACGGAGTCACCTAGTGCAG”, for which the binding signal is 54700 fluorescence intensity (a.u.).

In the case of “TTAATTAATAATATGTTAATGATTTTCTCATCTTACCTTACGGAGTCACCTAGTGCAG”, the binding signal is 13400 fluorescence intensity (a.u.).

Consider “TCATGAAATTAATAGGATGCCACGTCGACTTGGTTGTTCCCGGAGTCACCTAGTGCAG”, for which the binding signal is 3510 fluorescence intensity (a.u.).
